According to the supplement of paper PMC7156485:

Experiments:
Details in all cases: concentration: 10 µM; 24 h
HCC1569 [1] = assay: cell number relative to DMSO (% of DMSO); higher = more cells (less growth inhibition / toxicity)
How it was run: (§1)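 Six fields per well were imaged at ×10 after the cells were fixed in 3.7% formaldehyde and stained with a rabbit anti-H1.0 antibody, an AlexaFluor 647 secondary and DAPI. The HCC1569 and TDF cells had been plated at 800 per well in 384-well plates (RPMI, 10% FBS) and treated in triplicate with compounds at 10 µM for 24 h at 37 °C. The values are the median of replicates of H1.0 nuclear intensity or cell number, as percent of the plate control. Smoothing for positional effects was applied to HCC1569 data.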

TDF [2] = assay: as above
How it was run: as §1

TDF [3] = assay: H1.0 immunofluorescence intensity relative to DMSO (% of DMSO); higher = stronger H1.0 induction, active = 120 or more
How it was run: as §1

HCC1569 [4] = assay: H1.0 immunofluorescence intensity relative to DMSO (% of DMSO); higher = stronger H1.0 induction, active = 140 or more
How it was run: as §1
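Wherever H1.0 immunofluorescence intensity relative to DMSO is given: TDF is a line of transformed human dermal fibroblasts of mesenchymal origin.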
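Wherever cell number relative to DMSO is given: TDF denotes transformed human dermal fibroblasts of mesenchymal origin.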

SMILES | cell number (HCC1569 [1]) | cell number (TDF [2]) | H1.0 immunofluorescence intensity (TDF [3]) | H1.0 immunofluorescence intensity (HCC1569 [4])
O=P1(NCCCl)OCCCN1CCCl (stereo unspecified) [Ifosfamide] | 103 | 105 | 97.2 (inactive) | 112 (inactive)
COc1ccccc1CN[C@H]1C2CCN(CC2)[C@H]1C(c1ccccc1)c1ccccc1 | 95.3 | 97.3 | 105 (inactive) | 125 (inactive)
COc1ccc2c(c1O)-c1c(OC)c(OC)cc3c1C(C2)N(C)CC3.Cl (single isomer, unassigned; (+)) [(+)-Isocorydine hydrochloride] | 103 | 107 | 94.5 (inactive) | 91.4 (inactive)
CCC1C(C)=NN=C(c2ccc(OC)c(OC)c2)c2cc(OC)c(OC)cc21 (stereo unspecified) | 93.8 | 103 | 93.1 (inactive) | 90.9 (inactive)
Br.CCC1CN2CCc3cc(OC)c(OC)cc3C2CC1CC1NCCc2cc(O)c(OC)cc21 (stereo unspecified) | 59.6 | 21.4 | 135 (active) | 104 (inactive)
COC1=C(OC)C(=O)C(=C2C(C)=C(C(=O)O)NC(c3ccc4c(n3)C(=O)C(N)=C(OC)C4=O)=C2N)C=C1 [Streptonigrin] | 41.2 | 5.53 | 171 (active) | 128 (inactive)
Cl.c1ccc2c(N3CCNCC3)cccc2c1 [1-(1-Naphthyl)piperazine hydrochloride] | 99.6 | 94.3 | 105 (inactive) | 106 (inactive)
CCCN1CCOC2c3cc(O)ccc3OCC21.Cl (racemic) | 104 | 91 | 88.1 (inactive) | 96.5 (inactive)
CC(C)=CCCC1=CC(=O)c2c(O)ccc(O)c2C1=O [Deoxyshikonin] | 32 | 34.6 | 119 (inactive) | 171 (active)
